Test results from PubChem BioAssay AID763 (NMMLSC, 2007).

Molecular target: fMet-Leu-Phe receptor (Homo sapiens) (UniProt P21462)
Assay: FPR1 fluorescent ligand binding inhibitors, SAR follow-up, selectivity assay for FPRL1 ligand SAR project, cell-based, single concentration (AID 763)
Conditions: FPR1-expressing cells, hits give high values; at 5.4 µM unless noted; call rule not given here

Chain of fMet-Leu-Phe receptor (Homo sapiens) (P21462 whole entry, looked up): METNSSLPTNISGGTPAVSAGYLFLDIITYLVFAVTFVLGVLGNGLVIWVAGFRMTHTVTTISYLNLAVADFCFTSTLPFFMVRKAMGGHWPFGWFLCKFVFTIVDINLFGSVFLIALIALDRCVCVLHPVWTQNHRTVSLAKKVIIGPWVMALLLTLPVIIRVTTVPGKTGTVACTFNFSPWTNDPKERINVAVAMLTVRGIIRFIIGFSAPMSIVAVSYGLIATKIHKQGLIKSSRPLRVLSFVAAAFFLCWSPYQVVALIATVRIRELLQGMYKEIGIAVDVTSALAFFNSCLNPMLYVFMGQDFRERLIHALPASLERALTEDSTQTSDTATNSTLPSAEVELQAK

inhibition, inactive:
FC(F)(F)c1cc(-c2ccccc2)nc(N2CCN(Cc3ccccc3)CC2)n1 -9.1% [at 5.6 µM], Clc1cccc(-c2nc(N3CCN(c4ccccc4)CC3)nc3c2COc2ccccc2-3)c1 -0.5% [at 4.9 µM], Cc1ccc2nc(N3CCN(c4ccccc4Cl)CC3)nc(-c3ccccc3)c2c1 -6%, CCOC(=O)N1CCN(c2nc(-c3ccc(OC)c(OC)c3)cc(C(F)(F)F)n2)CC1 4.1% [at 5.1 µM], CC(=O)N1CCN(c2nc(-c3ccccc3)c3cc(C)ccc3n2)CC1 -0.1% [at 6.4 µM], O=C(O)/C=C\C(=O)N1CCN(c2nc(-c3ccccc3)c3cc(Br)ccc3n2)CC1 -5.7% [at 4.8 µM], COc1ccc(-c2cn3cccnc3n2)cc1NC(=O)C(C)(C)C 1.9% [at 6.9 µM], COc1ccc(-c2cn3cccnc3n2)cc1NC(=O)c1ccc(OC)c(OC)c1 -5.3% [at 5.5 µM], COc1ccc(-c2cc(C#N)nc(N3CCN(c4ccccc4)CC3)n2)cc1 2.6% [at 6 µM], COc1ccc(-c2cn3cccnc3n2)cc1NC(=O)c1ccc(F)c(F)c1 -1.7% [at 5.8 µM], O=C(O)CCC(=O)N1CCN(c2nc(-c3ccccc3)c3cc(Br)ccc3n2)CC1 -0.5% [at 4.7 µM], Fc1ccc(-c2cc(C(F)(F)F)nc(N3CCN(Cc4ccccc4)CC3)n2)cc1 0% [at 5.3 µM], CCOC(=O)N1CCN(c2nc(-c3cccc(Cl)c3)c3c(n2)-c2ccccc2OC3)CC1 3.2% [at 4.9 µM], COc1ccc(-c2cn3cccnc3n2)cc1NC(=O)Cc1ccc(Cl)cc1 8% [at 5.7 µM], CCN1CCN(c2nc(-c3ccc(Cl)cc3)cc(C(F)(F)F)n2)CC1 -3.5% [at 6 µM], COc1ccc(-c2cn3cccnc3n2)cc1NC(=O)c1cccc(C)c1 -4.1% [at 6.2 µM], O=C(O)CCC(=O)N1CCN(c2nc(-c3ccccc3)c3ccccc3n2)CC1 6.1% [at 5.7 µM], COc1ccc(-c2cn3cccnc3n2)cc1NC(=O)c1ccco1 1.3% [at 6.7 µM], CC(C)(C)OC(=O)N1CCN(c2nc(-c3ccccc3)c3cc([N+](=O)[O-])ccc3n2)CC1 -8.4% [at 5.1 µM], COc1ccccc1N1CCN(c2nc(-c3ccc(F)cc3)cc(C(F)(F)F)n2)CC1 -1.1% [at 5.1 µM], FC(F)(F)c1cc(-c2ccccc2)nc(N2CCN(C(c3ccccc3)c3ccccc3)CC2)n1 -4.1% [at 4.7 µM]
